Rows were chosen to be rich in hits. Some 3% of all compounds tested hit in one or more screens of this group.
Measles CPE = protection of cells from measles virus | AID 841 | 140,000 tested, 1.5% active | protection (pct of control), % at 4 µM | Measles virus-infected cells, CPE protection, absorbance; in the data active = protection mostly above about 24%, no sharp cut-off; inactive = mostly below about 26%
ROMK primary = modulators of human ROMK potassium channel. Tet-inducible ROMK, thallium flux fluorescence; actives lie on both sides. 130,000 tested, 2% active. P48048. AID 1918. B-score at 10 µM;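 active = signal ratio slope over the read window, or its plate-corrected B-score, at least 3 SD from the plate mean, either direction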;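 note: B-score of the F/F0 ratio slope over 7 to 12 s after thallium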
Target sequence (P48048 whole entry, looked up): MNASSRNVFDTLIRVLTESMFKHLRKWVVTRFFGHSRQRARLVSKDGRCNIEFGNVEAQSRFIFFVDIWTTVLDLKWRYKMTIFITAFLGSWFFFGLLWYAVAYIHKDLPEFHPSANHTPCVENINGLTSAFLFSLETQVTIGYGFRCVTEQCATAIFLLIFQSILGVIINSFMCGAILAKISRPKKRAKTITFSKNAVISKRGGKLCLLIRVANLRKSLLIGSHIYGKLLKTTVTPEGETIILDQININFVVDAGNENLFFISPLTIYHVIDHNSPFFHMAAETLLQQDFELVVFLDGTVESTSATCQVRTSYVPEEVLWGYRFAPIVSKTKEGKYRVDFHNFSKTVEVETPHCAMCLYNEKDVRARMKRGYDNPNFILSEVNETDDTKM
Insulin prom inh = TRM-6 insulin promoter activity inhibition; TRM-6 cells (human fetal islet line), insulin promoter-eGFP reporter, imaging; reporter expression induced with tamoxifen; 130,000 tested, 0.9% active; inhibition, % at 2 µM;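 active = inhibition above the mean plus 3 SD, with well images judged a real hit on visual review, cut at about 60% in these data, passing the limit was not always enough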
sdo1 growth = restores growth of sdo1-depleted yeast; S. cerevisiae sdo1-depleted JHY4D growth rescue, OD600 30 h; active compounds read high; pdr5 snq2 efflux-pump mutant strain; z-score at 10 µM; 140,000 tested, 0.21% active;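 active = z-score above 3 at both the 24 hr and the 30 hr optical density reads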;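 note: z-score against mean and SD of all compound wells on the same plate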
* = called active by the depositor; · = no result given; [ ] = another dose, or the depositor's remark.

SMILES | Measles CPE | ROMK primary | Insulin prom inh | sdo1 growth
CCN(CCCNC(=O)C1CCC(=O)N1C(C)C)c1cccc(C)c1 (configuration not stated) | 11.4 | · | -3.3 | 1.28
COc1ccc(OC)c(-n2c(SCC(=O)Nc3cc(C)on3)nnc2-c2c[nH]c3ccccc23)c1 | 13.7 | · | · | 0.68
CN1CCC(OC(=O)c2cccc(Cl)c2)CC1 | · | 0.109 | · | ·
COc1cccc(Nc2nc3ccc(OC)cc3s2)c1 | · | -0.157 | 71.4* | ·
NS(=O)(=O)c1ccc(NC(=O)C2Cc3ccccc3C(=O)O2)cc1 (configuration not stated) | · | 1.01 | 71.4* | ·
COc1ccc(-n2c(C)c(C(C)=O)c(C(C)=O)c2C)cc1 | 3.4 | -0.242 | · | 0.56
CCN(C(=O)c1cn(C)c(=O)c2cc(OC)c(OC)cc12)c1ccccc1C | 8.0 | · | 81.0* | -0.28
CCCN1CNC(=S)N(c2cc(C)ccc2C)C1 | 34.1* | · | -39.5 | 0.96
CCN(CC)c1ccc(-c2nn3c(-c4ccccc4OC)nnc3s2)cc1 | 1.0 | 3.89* | · | -0.83
COc1ccc(C(=O)Nn2c(SCC(=O)c3ccc(Cl)cc3)nc3ccccc3c2=O)cc1 | 83.6* | · | 82.9* | 0.13
CCOC(=O)C1C(=O)OC(C)(C)C1C(C)C(=O)c1ccc(C)cc1C (configuration not stated) | · | 0.0499 | · | ·
COC(=O)CN1C(c2ccccc2)=Nc2ccc(Cl)cc2C1c1ccccc1 (configuration not stated) | 6.4 | -3.08* | -22.9 | -0.78
Clc1ccc(C2=NNC(=NCc3ccccc3)SC2)cc1 | · | -0.224 | · | ·
COc1cccc(-n2c(Cc3cc(=O)[nH]c(=O)[nH]3)nnc2SCC(=O)NC2CCCC2)c1 | 49.6* | · | · | 0.83
COC(=O)CSc1ccc(S(=O)(=O)N2CCCCCC2)cc1[N+](=O)[O-] | · | 0.00744 | · | ·
O=[N+]([O-])c1ccc(Nc2nc(NC3CCCCC3)nc(N3CCCC3)n2)cc1 | · | · | -13.3 | ·
CN1CCN(c2ccc(C(=O)c3ccccc3)cc2[N+](=O)[O-])CC1 | 10.6 | -1.93 | 66.7* | 0.47
CCCCC1C(=O)N(c2ccccc2)N(c2ccccc2)C1=O | 59.8* | -0.829 | 13.0 | -0.45
O=C1C2CC=CCC2C(=O)N1c1ccc(N2CCN(c3ccccn3)CC2)c([N+](=O)[O-])c1 (configuration not stated) | · | -0.749 | 42.9 | ·
Cc1cc(N/C=C\c2nnnn2-c2ccc(F)cc2)no1 | 33.6* | -0.192 | 25.0 | 0.03
CC(C)(C)c1ccc(C(=O)NNC(=O)C2CCCCC2)cc1 | 2.0 | · | · | 1.05
CCOC(=O)c1ccc(NC(=O)COc2ccc(S(=O)(=O)NC(C)(C)C)cc2)cc1 | 13.5 | 0.703 | 53.3 | -0.72
COc1ccc(Cl)cc1-c1nc(-c2ccncc2)no1 | 11.1 | -0.019 | 81.0* | 0.06
CCc1nnc(NS(=O)(=O)c2ccc(N/C=C\C(=O)c3cccc4ccccc34)cc2)s1 | 11.9 | 0.873 | 16.0 | -0.09
COC(=O)c1c(-c2ccccc2)csc1NC(=O)c1c(-c2ccccc2)noc1C | 38.0* | · | · | 0.01
SMILES | Measles CPE | ROMK primary | Insulin prom inh | sdo1 growth
C=CCn1c(C)cc(C(=O)COc2nncc3ccccc23)c1C | 45.6* | · | · | -0.26
N#C/C(=C\c1ccc(OCC(N)=O)cc1)c1ccccc1 | 9.1 | · | -28.6 | -0.01
O=C(CN1CCN(C(=O)c2ccco2)CC1)Nc1cc(Cl)ccc1Cl | 69.1* | · | 5.4 | -0.39
COc1ccc(/C(O)=C2/C(=O)C(=O)N(CCCN(C)C)C2c2ccc(C)o2)cc1Cl (configuration not stated) | 5.1 | 0.759 | · | -0.34
COc1cccc(NC(=O)CCC(=O)NCc2ccco2)c1 | 85.8* | 0.416 | -1.4 | 0.19
CC(C)CCn1c(SCC(=O)N2CC(=O)Nc3ccccc32)nc2scc(-c3cccs3)c2c1=O | 5.7 | 0.731 | -22.9 | -0.12
COc1ccccc1-c1n[nH]c(=S)n1Cc1ccco1 | · | 0.0734 | · | ·
CC(Sc1nnc(-c2ccc(O)cc2)o1)C(=O)Nc1cccc2ccccc12 (configuration not stated) | 31.6 | 0.613 | 77.4* | -0.07
COc1ccc(N2C(=O)[C@@H]3Cc4ccccc4CN3C2=O)cc1 | 31.5* | · | · | 0.48
CCc1nc(Nc2ccc3c(c2)OCO3)c2oc3ccccc3c2n1 | 57.0* | · | 79.3* | -1.5
CCc1ccc(-c2cn3c(n2)SCC3)cc1 | · | -1.27 | 83.3* | ·
Cc1noc(C)c1CSc1nc2ccccc2[nH]1 | 5.1 | · | -10.0 | 0.16
COc1ccc([C@@H]2Sc3cc(OC)ccc3N(CCN(C(C)C)C(C)C)C(=O)[C@H]2OC(C)=O)cc1 | 47.6* | · | -366.7 | 0.76
CSc1nc2ccc(Br)cc2[nH]1 | · | -0.722 | · | ·
COc1cccc(-n2nnnc2SCC(=O)NC2CCCC2)c1 | 8.8 | 0.191 | 75.0* | 0.91
CCOc1ccccc1C1CC(=O)NC2=C1C(=O)CCC2 (configuration not stated) | 2.5 | 4.71* | · | -0.18
CC(=O)C(C(C)=O)c1c(Cl)c(O)c(O)c2c(C(=O)c3ccccc3)coc12 | 0.2 | -3.43* | · | -0.38
Cc1ccc(C(=O)Nc2ccccc2SCC2CSc3nc4ccccc4c(=O)n32)cc1 (configuration not stated) | 63.0* | · | 2.3 | 0.43
Cc1cc(C)c(OCC(=O)Nc2ccc(NC(=O)c3ccco3)cc2)c([N+](=O)[O-])c1 | 7.0 | 0.136 | 64.3* | -0.04
Cc1nc2sc(C(=O)OC(C)C)c(N)c2c(C)c1C | · | 0.102 | 100.0* | ·
CCOc1ccc(CN(C(=O)c2oc3cc(C)ccc3c2C)C2CCS(=O)(=O)C2)cc1 (configuration not stated) | 4.0 | -0.721 | 65.6* | 0.13
Cc1ccc(C(=O)CSC2=C(C#N)C(c3ccco3)C3=C(CC(C)(C)CC3=O)N2)cc1 (configuration not stated) | 1.1 | -0.0405 | 17.2 | 0.48
CC1CCCC(C)N1/N=C/c1ccccc1C(=O)O (configuration not stated) | · | -0.905 | 72.2* | ·
Cc1ccc(SCCCCN2CCNCC2)cc1 | 2.6 | -0.714 | 50.6 | -0.86
CCOc1ncccc1C(=O)OCC(=O)c1ccccc1Br | · | 0.417 | -33.3 | ·
SMILES | Measles CPE | ROMK primary | Insulin prom inh | sdo1 growth
O=C(c1cccc(-c2ccc(O)cc2)c1)N1CCN(c2ccc(F)cc2)CC1 | · | 0.608 | 68.4* | ·
O=C(NCCc1ccccc1)C1CCN(S(=O)(=O)c2cccc3nsnc23)CC1 | 49.1* | · | -8.3 | -0.26
CC(C)(C)CC(=O)NCc1ccc(F)cc1 | 22.5 | -0.249 | 73.3* | 1
COc1ccc(S(=O)(=O)N2CCCC2C(=O)Nc2ccc(O)cc2)cc1 (configuration not stated) | 2.5 | · | -71.4 | 0.9
O=C(Nc1ccc2c(c1)C(=O)NC2=O)c1ccc2ncsc2c1 | · | -1.66 | 31.6 | ·
Cc1cccc(CSC2=CS(=O)(=O)c3ccccc3N2)c1 | 42.4* | · | -11.4 | 0.14
O=C(CN1CCCCCC1)Nc1ccc(Oc2ccccc2)cc1 | · | -1.72 | · | ·
N#CCCS(=O)(=O)c1nnnn1-c1ccccc1 | · | -4.75* | 28.6 | ·
COC(=O)c1nnn(Cc2ccccc2)c1N | 3.8 | 0.163 | 30.8 | 1.31
O=C(Oc1ccc(NC2=C(Cl)C(=O)c3ccccc3C2=O)cc1)c1ccc([N+](=O)[O-])cc1 | 3.7 | -0.529 | 62.5* | -0.02
Cc1ccc(NC(=O)Nc2ccnc(-c3cccnc3)n2)cc1 | · | 3.08 | 23.1 | ·

From PubChem BioAssay
